For one experiment, the target named is AMP-activated protein kinase, AMPK (Homo sapiens) (UniProt P54646+O43741+P54619+Q9UGJ0+Q9Y478+Q13131+Q9UGI9). In words: AMP-dependent Kinase enzyme assay. An in vitro enzyme assay that detects ADP turnover that is directly proportional to AMPK activity. This uses naive AMPK that is activated during the assay with MK-8722. To be noted: 30 µM. It counts as functional. Also on record: scale not given: direction of the effect not stated beside the values.
Regarding `COc1ccc(NC(=O)CCN2CC=C(c3cnn(C)c3)CC2)c(C)c1`, the Percent Effect stood at 6.63%. Turning to `Cc1ccc2c(CC(=O)N(C)CCN(C)C)c(C)[nH]c2c1C`, the Percent Effect is -8.21%. The same measure, in the same setting: under `COc1ccc(F)cc1C(=O)C1CCCN(Cc2ccc(C)s2)C1` (stereo unspecified) stands 6.05%; under `O=C(c1nc(=O)[nH]c2ccccc12)N1CCCC2(CCNC2)C1` (stereo unspecified), 1.4%. Consider `CCc1cccc2c(CC(=O)N(C)CCN(C)C)c(C)[nH]c12`, for which the Percent Effect was 9.67%.

For the next experiment, the target named is T1, Arginase-2, mitochondrial (Homo sapiens) (UniProt P78540).
T1 sequence (whole entry): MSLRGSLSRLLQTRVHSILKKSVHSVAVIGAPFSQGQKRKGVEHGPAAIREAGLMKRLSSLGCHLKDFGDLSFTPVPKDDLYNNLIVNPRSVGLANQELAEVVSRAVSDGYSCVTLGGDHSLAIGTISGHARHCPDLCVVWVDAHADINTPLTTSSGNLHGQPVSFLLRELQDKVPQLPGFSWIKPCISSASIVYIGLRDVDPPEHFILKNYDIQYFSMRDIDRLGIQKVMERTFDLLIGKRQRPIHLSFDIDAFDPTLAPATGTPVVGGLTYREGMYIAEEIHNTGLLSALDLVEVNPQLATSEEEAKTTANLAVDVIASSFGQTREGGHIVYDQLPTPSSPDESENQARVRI
In words: in vitro enzyme assay to detect the production of urea directly proportional to the activity of Arginase II. It counts as functional. Also on record: scale not given: in the data most compounds retested in dose-response had high values. To be noted: 30 µM.
As for `c1ccc(O[C@H]2CO[C@@]3(CCCN(Cc4nccs4)C3)C2)nc1`, the Percent Effect is -0.54%. For the compound `O=C1CSC(c2ccsc2)c2c(n(C3CCCC3)[nH]c2=O)N1` (stereo unspecified), the Percent Effect came out at 4.87%. On to `O=C1CSC(c2ccc(O)cc2)c2c(n(C3CCOCC3)[nH]c2=O)N1` (stereo unspecified), for which the Percent Effect stood at 11.3%. Still for that read-out and setting: under `Cc1nc(NCC2CC2)nc2c1COCC21CCNC1` (stereo unspecified) stands 8.11%; under `O=C1CSC(c2ccncc2)c2c(n(C3CCOCC3)[nH]c2=O)N1` (stereo unspecified), 9.19%. The same measure, in the same setting: as for `Cn1cc(C2SCC(=O)Nc3c2c(=O)[nH]n3C2CCOCC2)cn1` (stereo unspecified), the figure is 0.54%; as for `c1ccc(CN2CCC3(CC2)CCN(Cc2cccnc2)C3)nc1`, 8.11%.

Take `c1ccc(O[C@@H]2CO[C@@]3(CCCN(CC4CCOCC4)C3)C2)nc1`: the Percent Effect was 8.11%. As for `O=C1CSC(c2cccnc2)c2c(n(C3CCOCC3)[nH]c2=O)N1` (stereo unspecified), the Percent Effect came to 7.03%.

For the compound `CSc1ccc(C2SCC(=O)Nc3c2c(=O)[nH]n3C2CCOCC2)cc1` (stereo unspecified), the Percent Effect came out at 8.11%. In the case of `CN(Cc1ccco1)[C@@H]1CN(Cc2cccnc2)[C@@H]2CCCO[C@H]12`, the Percent Effect stood at 2.7%. With `CN(Cc1cncnc1)[C@H]1CN(Cc2ccco2)[C@@H]2CCCO[C@@H]21`, the Percent Effect turned out to be 4.87%. For the compound `O=C1CSC(c2ccccc2)c2c(n(C3CCOCC3)[nH]c2=O)N1` (stereo unspecified), the Percent Effect is 5.95%.

Consider `O=C(NCc1ccccn1)[C@]12COC[C@H]1CN(Cc1ccsc1)C2`, for which the Percent Effect is 5.95%. Same read-out and setting: as for `O=C1CSC(c2ccc(Cl)cc2Cl)c2c(n(C3CCOCC3)[nH]c2=O)N1` (stereo unspecified), the figure is 8.11%; as for `O=C1CSC(c2ccc(F)c(Cl)c2)c2c(n(C3CCOCC3)[nH]c2=O)N1` (stereo unspecified), -0.54%.

These data come from ChEMBL document CHEMBL3988442, “University of Dundee, Small-Polar-MMV Screening Library” (2021).
